# Inconclusive results are not listed. Activity calls are given as the source filed them. The calls were made as follows: active = hit-call score of the fitted dose curve at least 0.9, where 1 is the maximum; inconclusive = response in the unintended direction; inactive = score below 0.9.
# Experiment: Tanguay_ZF_120hpf_SOMI_legacy: (Legacy) Oregon State University Tanguay Lab 120 Hour Post-fertilization zebrafish Assay for Somite Malformation (AID 2283647)
# Description: Tanguay_ZF_120hpf_legacy is a whole embryo, multiplexed endpoint assay using zebrafish larvae exposed for 120 hours post fertilization on a 96-well plate.Tanguay_ZF_120hpf_SOMI_legacy is one of one assay component(s) measured or calculated from the Tanguay_ZF_120hpf_legacy assay. It is designed to make measurements of zebrafish development as detected with brightfield microscopy of developing zebrafish embryos.Data from the assay component Tanguay_ZF_120hpf_SOMI_legacy was analyzed into 1 assay endpoints. This assay endpoint, Tanguay_ZF_120hpf_SOMI_legacy, was analyzed in the positive analysis fitting direction relative to DMSO as the negative control and baseline of activity. Using a type of morphology reporter, gain-of-signal activity can be used to understand changes in developmentals as they relate to the whole embryo. To generalize the intended target to other relatable targets, this assay endpoint is annotated to the zebrafish development intended target family, where the subfamily is somitogenesis.
# Zebrafish husbandry: Tropical 5D wild-type adult zebrafish were housed in at an approximate density of 1000 per 100 gallon tank at the Sinnhuber Aquatic Research Laboratory, Oregon State University, Corvallis, OR. Each tank was kept at standard laboratory conditions of 28C on a 14-h light/10-h dark photoperiod in fish water consisting of reverse osmosis water supplemented with a commercially available salt (Instant Ocean). Spawning funnels were placed into the tanks the night prior, and embryos were collected and staged. To increase bioavailability, the chorion was enzymatically removed using pronase (63.6mg/ml, >/= 3.5U/mg, Sigma-Aldrich: P5147) at 4 hours post fertilization (hpf) using a custom automated dechorionator.Chemical exposures: Six hpf dechorionated embryos were placed 1 embryo per well in a 96-well plate prefilled with 90 ul of EM using automated embryo placement systems (AEPS). Ten microliters of each row of dilution plate 2 was added to 2 exposure plates. The final DMSO concentration used was 0.64% (vol/vol). Thirty-two embryos were also exposed to 5uM trimethyltin chloride (positive control). Plates were sealed to prevent evaporation and foil covered to reduce light exposure and kept in a 28C incubator. Embryos were statically exposed until 120 hpf. At 24 hpf, embryos were assessed for photomotor response using a custom photomotor response analysis tool (PRAT) and for developmental toxicity endpoints (MO24: mortality at 24 hpf, DP: developmental progression, SM: spontaneous movement, and NC: notochord distortion). At 120 hpf, locomotor activity was measured using Viewpoint Zebralab and assessed for 18 endpoints. Zebrafish acquisition and analysis program (ZAAP), a custom program designed to inventory, acquire, and manage zebrafish data, was used to collect developmental endpoints as either present or absent (i.e., binary responses were recorded). If mortality occurred for an embryo (at either 24 or 120 hpf), the non-mortality endpoints were not measured.
row,SMILES,outcome
1,Oc1c(Cl)cc(Cl)cc1Cl,inactive
2,N#Cc1cccnc1,inactive
3,CC(C)(C)c1ccccc1O,inactive
4,CCCCCCCCCCCCc1cccc(S(=O)(=O)O)c1,inactive
5,OCCN(CCO)CCO,inactive
6,Oc1cc(Cl)c(Cl)cc1Cl,inactive
7,O=C(O)C1(c2ccc3c(c2)OC[C@H](Cc2ccc(-c4ccccc4)cc2)[C@H]3O)CCCC1,inactive
8,Clc1cccc(Cl)c1,inactive
9,CN(C)C(=S)S,inactive
10,O=C(N[C@H]1CN2CCC1CC2)c1ccc2c(c1)OCCO2,inactive
11,Clc1cccc(Cl)c1Cl,inactive
12,CC(C)O.CC(C)O.OCCN(CCO)CCO.OCCN(CCO)CCO.[Ti],inactive

# Source: PubChem BioAssay (EPA / NIEHS)
